Measurements published in ChEMBL document CHEMBL2218924, “A broad activity screen in support of a chemogenomic map for kinase signalling research and drug discovery” (Biochem J, 2013).

Biological target: T1, Tyrosine-protein kinase Tec (Homo sapiens) (UniProt P42680)
T1 sequence (whole entry): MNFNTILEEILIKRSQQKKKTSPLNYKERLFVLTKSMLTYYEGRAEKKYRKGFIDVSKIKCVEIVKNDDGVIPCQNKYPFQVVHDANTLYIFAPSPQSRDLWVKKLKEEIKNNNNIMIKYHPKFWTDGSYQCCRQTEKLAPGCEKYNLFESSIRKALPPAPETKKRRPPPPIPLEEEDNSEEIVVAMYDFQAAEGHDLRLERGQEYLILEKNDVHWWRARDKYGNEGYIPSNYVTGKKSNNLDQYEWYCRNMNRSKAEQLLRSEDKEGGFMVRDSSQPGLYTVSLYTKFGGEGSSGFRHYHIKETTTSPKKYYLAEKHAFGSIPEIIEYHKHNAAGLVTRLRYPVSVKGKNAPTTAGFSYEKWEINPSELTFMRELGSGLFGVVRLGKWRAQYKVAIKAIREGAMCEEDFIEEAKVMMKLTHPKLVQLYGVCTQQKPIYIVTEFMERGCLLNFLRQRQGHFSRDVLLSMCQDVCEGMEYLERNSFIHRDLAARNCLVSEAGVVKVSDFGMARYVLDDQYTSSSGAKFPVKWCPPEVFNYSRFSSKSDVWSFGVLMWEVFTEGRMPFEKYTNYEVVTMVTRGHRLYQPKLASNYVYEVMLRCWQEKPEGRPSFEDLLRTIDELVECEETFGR
Details: at 10 µM

Row | SMILES | residual activity [%]
1 | Nc1nc(Nc2ccc(S(N)(=O)=O)cc2)nn1C(=S)Nc1c(F)cccc1F | 23
2 | NC(=O)c1ccc2[nH]c(-c3ccc(Oc4ccc(Cl)cc4)cc3)nc2c1 | 92
3 | CC(=O)c1ccc(N2CCOCC2)cc1O | 91
4 | CO[C@H]1[C@@H](OC)C[C@H](C)[C@@H](OC)C2=CC(=O)C=C(NC(=O)/C(C)=C/C=C/[C@H](OC)[C@@H](OC(N)=O)/C(C)=C/[C@@H]1C)C2=O | 84
5 | N#CC(C#N)=C(N)/C(C#N)=C/c1ccc(O)cc1 | 88
6 | O=C1Nc2cc(Br)ccc2/C1=C1/Nc2ccccc2/C1=N\O | 13
7 | c1ccc(-c2n[nH]c3c2oc2ccccc23)cc1 | 76
8 | COc1cc2ncnc(Nc3ccc(NC(=O)c4ccccc4)cc3)c2cc1OC | 82
9 | COc1cc2ncc(-c3ccccc3)nc2cc1OC | 63
10 | COc1cc2ncnc(Nc3ccc(Oc4ccccc4)cc3)c2cc1OC | 10
11 | CN(C)c1ccc(/C=C2\C(=O)Nc3ccccc32)cc1 | 68
12 | O=C1Nc2ccccc2/C1=C1/Nc2ccccc2/C1=N\OCCC(O)CO (configuration not stated) | 8
13 | Oc1ccc(-c2nc(-c3ccc(F)cc3)c(-c3ccncc3)[nH]2)cc1 | 55
14 | COc1ccc(C(=O)Nc2sc3c(c2C(N)=O)CCCC3)cc1OC | 86
15 | N#CCCc1ccc2c(c1)-c1[nH]c3ccc([N+](=O)[O-])cc3c1CC(=O)N2 | 29
16 | CCN(CC)C(=O)c1ccc(Nc2nc(OCC3CCCCC3)c3nc[nH]c3n2)cc1 | 2
17 | C[C@@H](N)[C@H]1CC[C@H](C(=O)Nc2ccncc2)CC1 | 98

Row | SMILES | residual activity [%]
18 | N#C/C(=C(\N)Sc1ccc(N)cc1)c1ccccc1C(F)(F)F | 63
19 | c1ccc2c(-c3ccncc3)c[nH]c2c1 | 85
20 | O=C(O)c1ccc2c3c1cccc3c(=O)n1c3ccccc3nc21 | 82
21 | Nc1ccc2ncnc(NCCc3ccc(Oc4ccccc4)cc3)c2c1 | 30
22 | O=C(Nc1cccc(Nc2nccc(Nc3cccc(C(F)(F)F)c3)n2)c1)C1CC1 | 9
23 | N#Cc1cnc2cnc(NCc3cccnc3)cc2c1Nc1ccc(F)c(Cl)c1 | 65
24 | Ic1cccc(CSc2nnc(-c3ccncc3)o2)c1 | 64
25 | CN(C)CCCn1cc(C2=C(c3c[nH]c4ccccc34)C(=O)NC2=O)c2ccccc21 | 65
26 | O=C1NC(=O)/C(=C/c2ccc3c(c2)OC(F)(F)O3)S1 | 80
27 | Oc1c2ccccc2c2c3c(cccc13)N=N2 | 57
28 | CO[C@H]1C[C@@H]2CC[C@@H](C)[C@@](O)(O2)C(=O)C(=O)N2CCCC[C@H]2C(=O)O[C@H]([C@H](C)C[C@@H]2CC[C@@H](O)[C@H](OC)C2)CC(=O)[C@H](C)/C=C(\C)[C@@H](O)[C@@H](OC)C(=O)[C@H](C)C[C@H](C)/C=C/C=C/C=C/1C | 90
29 | Cc1cc(Nc2nc(-c3ccccc3)nc3ccccc23)n[nH]1 | 4
30 | COc1cc2ncnc(N3CCN(C(=O)Nc4ccc(Oc5ccccc5)cc4)CC3)c2cc1OC | 98
31 | Cc1nc2cc3nc(-c4cccs4)cnc3cc2n1C | 101
32 | CCC(=O)Nc1ccc2ncnc(Nc3cccc(Br)c3)c2c1 | 90
33 | CC#CC(=O)Nc1cc2c(Nc3ccc(F)c(Cl)c3)ncnc2cn1 | 70
34 | Cn1cnc2cc3c(Nc4cccc(Br)c4)ncnc3cc21 | 73

Biological target: Angiopoietin-1 receptor (Homo sapiens) (UniProt Q02763)
Sequence (Q02763 whole entry): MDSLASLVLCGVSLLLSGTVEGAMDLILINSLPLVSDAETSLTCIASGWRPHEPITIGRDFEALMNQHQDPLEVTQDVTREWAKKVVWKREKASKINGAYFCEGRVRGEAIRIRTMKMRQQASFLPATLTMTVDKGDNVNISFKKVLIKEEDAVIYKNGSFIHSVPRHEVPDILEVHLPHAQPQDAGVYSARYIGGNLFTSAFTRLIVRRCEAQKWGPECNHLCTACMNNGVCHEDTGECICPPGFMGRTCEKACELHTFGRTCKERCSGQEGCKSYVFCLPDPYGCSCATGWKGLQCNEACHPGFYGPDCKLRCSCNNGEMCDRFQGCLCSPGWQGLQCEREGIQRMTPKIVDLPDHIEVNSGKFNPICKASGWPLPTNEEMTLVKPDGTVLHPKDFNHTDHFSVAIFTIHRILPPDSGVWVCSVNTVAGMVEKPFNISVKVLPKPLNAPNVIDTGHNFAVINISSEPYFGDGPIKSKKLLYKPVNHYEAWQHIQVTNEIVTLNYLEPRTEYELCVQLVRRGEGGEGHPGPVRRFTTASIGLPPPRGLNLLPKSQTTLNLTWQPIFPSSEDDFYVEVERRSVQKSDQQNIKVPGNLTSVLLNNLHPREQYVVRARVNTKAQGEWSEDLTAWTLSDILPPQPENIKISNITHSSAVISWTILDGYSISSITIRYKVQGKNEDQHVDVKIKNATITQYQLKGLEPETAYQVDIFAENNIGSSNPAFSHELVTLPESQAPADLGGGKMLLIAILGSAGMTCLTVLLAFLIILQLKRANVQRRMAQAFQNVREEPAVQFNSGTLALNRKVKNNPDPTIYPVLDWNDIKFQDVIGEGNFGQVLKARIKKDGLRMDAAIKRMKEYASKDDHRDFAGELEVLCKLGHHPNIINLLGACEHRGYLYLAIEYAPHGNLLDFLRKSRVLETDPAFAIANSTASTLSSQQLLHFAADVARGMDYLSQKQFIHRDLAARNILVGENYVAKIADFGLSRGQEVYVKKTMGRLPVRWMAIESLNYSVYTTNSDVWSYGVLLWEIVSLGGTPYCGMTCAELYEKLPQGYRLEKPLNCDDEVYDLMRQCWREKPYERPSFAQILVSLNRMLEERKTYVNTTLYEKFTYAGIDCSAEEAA
Details: at 1 µM

Row | SMILES | residual activity [%]
35 | Nc1nc(Nc2ccc(S(N)(=O)=O)cc2)nn1C(=S)Nc1c(F)cccc1F | -1
36 | NC(=O)c1ccc2[nH]c(-c3ccc(Oc4ccc(Cl)cc4)cc3)nc2c1 | 109
37 | CC(=O)c1ccc(N2CCOCC2)cc1O | 79
38 | CO[C@H]1[C@@H](OC)C[C@H](C)[C@@H](OC)C2=CC(=O)C=C(NC(=O)/C(C)=C/C=C/[C@H](OC)[C@@H](OC(N)=O)/C(C)=C/[C@@H]1C)C2=O | 84
39 | N#CC(C#N)=C(N)/C(C#N)=C/c1ccc(O)cc1 | 84
40 | O=C1Nc2cc(Br)ccc2/C1=C1/Nc2ccccc2/C1=N\O | 67
41 | c1ccc(-c2n[nH]c3c2oc2ccccc23)cc1 | 83
42 | CN(C)c1ccc(/C=C2\C(=O)Nc3ccccc32)cc1 | 83
43 | Oc1ccc(-c2nc(-c3ccc(F)cc3)c(-c3ccncc3)[nH]2)cc1 | 109
44 | COc1ccc(C(=O)Nc2sc3c(c2C(N)=O)CCCC3)cc1OC | 79
45 | C[C@@H](N)[C@H]1CC[C@H](C(=O)Nc2ccncc2)CC1 | 84
46 | N#C/C(=C(\N)Sc1ccc(N)cc1)c1ccccc1C(F)(F)F | 111
47 | c1ccc2c(-c3ccncc3)c[nH]c2c1 | 77
48 | O=C(O)c1ccc2c3c1cccc3c(=O)n1c3ccccc3nc21 | 106
49 | Nc1ccc2ncnc(NCCc3ccc(Oc4ccccc4)cc3)c2c1 | 114
50 | O=C(Nc1cccc(Nc2nccc(Nc3cccc(C(F)(F)F)c3)n2)c1)C1CC1 | 136
51 | Ic1cccc(CSc2nnc(-c3ccncc3)o2)c1 | 104
52 | CN(C)CCCn1cc(C2=C(c3c[nH]c4ccccc34)C(=O)NC2=O)c2ccccc21 | 120
53 | O=C1Nc2ccc(Br)cc2/C1=C\c1cc2c([nH]1)CCCC2 | 110
54 | O=C1NC(=O)/C(=C/c2ccc3c(c2)OC(F)(F)O3)S1 | 94
55 | Oc1c2ccccc2c2c3c(cccc13)N=N2 | 95
56 | CO[C@H]1C[C@@H]2CC[C@@H](C)[C@@](O)(O2)C(=O)C(=O)N2CCCC[C@H]2C(=O)O[C@H]([C@H](C)C[C@@H]2CC[C@@H](O)[C@H](OC)C2)CC(=O)[C@H](C)/C=C(\C)[C@@H](O)[C@@H](OC)C(=O)[C@H](C)C[C@H](C)/C=C/C=C/C=C/1C | 79
57 | Cc1cc(Nc2nc(-c3ccccc3)nc3ccccc23)n[nH]1 | 77
58 | COc1cc2ncnc(N3CCN(C(=O)Nc4ccc(Oc5ccccc5)cc4)CC3)c2cc1OC | 69
59 | Cc1nc2cc3nc(-c4cccs4)cnc3cc2n1C | 81
60 | CCC(=O)Nc1ccc2ncnc(Nc3cccc(Br)c3)c2c1 | 81
61 | CC#CC(=O)Nc1cc2c(Nc3ccc(F)c(Cl)c3)ncnc2cn1 | 52
62 | Cn1cnc2cc3c(Nc4cccc(Br)c4)ncnc3cc21 | 74
